Source: PubChem BioAssay (NCATS)
Records with an inconclusive call do not appear. Calls of active or inactive are those of the source. Unless noted, calls follow the shape of the full dose curve.

Columns and labels:
[1] = qHTS for Inhibitors of the Functional Ribonucleoprotein Complex (vRNP) of Lassa (LASV) Arenavirus: LASV Primary Screen - GLuc reporter signal (AID 1347082; calls by dose curve; tested in HEK293 reporter line; also: nearly all actives have a fitted effect of over 60% in size)
[2] = qHTS for Inhibitors of the Functional Ribonucleoprotein Complex (vRNP) of Lassa (LASV) Arenavirus: Viability assay - alamar blue signal for LASV Primary Screen (AID 1347083; calls by dose curve; tested in HEK293 reporter line; also: nearly all actives have a fitted effect of over 80% in size)
[3] = qHTS for Inhibitors of the Functional Ribonucleoprotein Complex (vRNP) of Lymphocytic Choriomeningitis Arenaviruses (LCMV): Viability assay - alamar blue signal for LCMV Primary Screen (AID 1347085; calls by dose curve; tested in HEK293 reporter line; also: nearly all actives have a fitted effect of over 80% in size)
[4] = biological target: Nucleoprotein (Lymphocytic choriomeningitis virus (strain Armstrong)) (UniProt P09992); assay: qHTS for Inhibitors of the Functional Ribonucleoprotein Complex (vRNP) of Lymphocytic Choriomeningitis Arenaviruses (LCMV): LCMV Primary Screen - GLuc reporter signal (AID 1347086); also: nearly all actives have a fitted effect of over 70% in size
% is scaled to controls: 0 for no effect and ±100 for the full control effect.
Also: series mostly up to about 57 µM.

Sequence of Nucleoprotein (Lymphocytic choriomeningitis virus (strain Armstrong)) (P09992 whole entry, looked up): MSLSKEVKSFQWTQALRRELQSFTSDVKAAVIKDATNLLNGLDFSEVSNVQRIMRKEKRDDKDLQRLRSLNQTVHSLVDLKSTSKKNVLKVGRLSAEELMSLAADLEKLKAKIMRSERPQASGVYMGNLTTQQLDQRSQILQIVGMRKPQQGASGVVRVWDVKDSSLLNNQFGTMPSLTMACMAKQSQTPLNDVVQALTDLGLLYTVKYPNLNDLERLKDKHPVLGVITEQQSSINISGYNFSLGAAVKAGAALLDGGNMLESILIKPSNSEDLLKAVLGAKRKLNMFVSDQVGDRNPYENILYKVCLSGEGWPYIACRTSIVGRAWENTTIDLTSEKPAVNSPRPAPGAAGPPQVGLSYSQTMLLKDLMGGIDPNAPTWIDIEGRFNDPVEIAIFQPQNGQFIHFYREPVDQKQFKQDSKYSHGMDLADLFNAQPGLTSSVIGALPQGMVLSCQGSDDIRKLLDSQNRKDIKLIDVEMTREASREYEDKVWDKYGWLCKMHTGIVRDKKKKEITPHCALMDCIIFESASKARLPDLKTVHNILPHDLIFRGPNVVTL

CC1CN(c2cc3c(cc2F)c(=O)c(C(=O)O)cn3-c2ccc(F)cc2F)CCN1 (stereo not given)
inactive: activity change, negative = inhibition [1] 7.88% [at 5.82 µM] | activity change, negative = reduced viability [2] 9.98% [at 5.82 µM] | activity change, negative = lower viability [3] 2.49% [at 5.82 µM] | activity change, negative = inhibition [4] -0.151% [at 5.82 µM]

CCCCOC(=O)c1ccc(O)cc1
inactive: Potency [1] | Potency [2] | Potency [3] | Potency [4]

O=c1cc(O)c(Cl)c[nH]1
inactive: Potency [1] | Potency [2] | Potency [3] | Potency [4]

CO/N=C(/C(=O)N[C@@H]1C(=O)N2C(C(=O)[O-])=C(C[n+]3ccn4ncccc43)CS[C@H]12)c1nsc(N)n1
inactive: Potency [1] | Potency [2] | Potency [3] | Potency [4]

CCCCCCCCCCCCCCCCOP(=O)([O-])OCC[N+](C)(C)C
inactive: Potency [1] | Potency [2] | Potency [3] | Potency [4]

CC1(COc2ccc(CC3SC(=O)NC3=O)cc2)CCCCC1 (stereo not given)
inactive: Potency [1] | Potency [2] | Potency [3] | Potency [4]

NC(=O)n1c(O)c(C(=O)c2cccs2)c2cc(Cl)ccc21
inactive: Potency [1] | Potency [2] | Potency [3] | Potency [4]

CC1(C)Oc2ccc(C#N)cc2[C@@H](N2CCCC2=O)[C@@H]1O
inactive: Potency [1] | Potency [2] | Potency [3] | Potency [4]

CC[N+](C)(CC)CCOC(=O)C1c2ccccc2Oc2ccccc21
inactive: Potency [1] | Potency [2] | Potency [3] | Potency [4]

CCC(Cc1c(I)cc(I)c(N)c1I)C(=O)O (stereo not given)
inactive: Potency [1] | Potency [2] | Potency [3] | Potency [4]

COCCOC(=O)C1=C(C)NC(C)=C(C(=O)OC(C)C)C1c1cccc([N+](=O)[O-])c1 (stereo not given)
inactive: Potency [1] | Potency [2] | Potency [3] | Potency [4]

O=C(Cn1ccnc1[N+](=O)[O-])NCc1ccccc1
inactive: Potency [1] | Potency [2] | Potency [3] | Potency [4]

Nc1ncnc2c1ncn2Cc1c(F)cccc1Cl
inactive: Potency [1] | Potency [2] | Potency [3] | Potency [4]

Cc1cc(O)cc2c1O[C@](C)(CCC[C@H](C)CCC[C@H](C)CCCC(C)C)CC2
inactive: Potency [1] | Potency [2] | Potency [3] | Potency [4]

CN1N=C(C(N)=O)CCC1=O
inactive: Potency [1] | Potency [2] | Potency [3] | Potency [4]

NS(=O)(=O)c1cc(C(=O)NN2C[C@H]3[C@H]4CCC(C4)[C@H]3C2)ccc1Cl
inactive: Potency [1] | Potency [2] | Potency [3] | Potency [4]

COCCc1ccccn1
inactive: Potency [1] | Potency [2] | Potency [3] | Potency [4]

OC[C@H]1O[C@H](O[C@]2(CCl)O[C@H](CCl)[C@@H](O)[C@@H]2O)[C@H](O)[C@@H](O)[C@H]1Cl
inactive: Potency [1] | Potency [2] | Potency [3] | Potency [4]

NS(=O)(=O)c1cc2c(cc1C(F)(F)F)NC(Cc1ccccc1)NS2(=O)=O (stereo not given)
inactive: Potency [1] | Potency [2] | Potency [3] | Potency [4]

CC(C(=O)O)c1ccc(/C=C2\CCCCC2=O)cc1 (stereo not given)
inactive: Potency [1] | Potency [2] | Potency [3] | Potency [4]

CC(=O)OCC(COC(C)=O)OC(C)=O
inactive: Potency [1] | Potency [2] | Potency [3] | Potency [4]

Nc1cc(=O)[nH]c(N)n1
inactive: Potency [1] | Potency [2] | Potency [3] | Potency [4]

CC(=O)CC(c1ccccc1)c1c(O)c2ccccc2oc1=O (stereo not given)
inactive: Potency [1] | Potency [2] | Potency [3] | Potency [4]

CCn1cc(C(=O)O)c(=O)c2cc(F)c(N3CCNC(C)C3)c(F)c21 (stereo not given)
inactive: Potency [1] | Potency [2] | Potency [3] | Potency [4]

CC(C)NNC(=O)c1ccncc1
inactive: Potency [1] | Potency [2] | Potency [3] | Potency [4]

OCCN1CCN(CC/C=C2/c3ccccc3Sc3ccc(C(F)(F)F)cc32)CC1
inactive: Potency [1] | Potency [2] | Potency [3] | Potency [4]

C[C@H](CS)C(=O)N1CCC[C@H]1C(=O)O
inactive: Potency [1] | Potency [2] | Potency [3] | Potency [4]

CC(=O)SCC(CC(=O)c1ccc(C)cc1)C(=O)O (stereo not given)
inactive: Potency [1] | Potency [2] | Potency [3] | Potency [4]

CCOc1ccccc1OCC1CNCCO1 (stereo not given)
inactive: Potency [1] | Potency [2] | Potency [3] | Potency [4]

CC(C)Cc1ccc(CC(=O)O)cc1
inactive: Potency [1] | Potency [2] | Potency [3] | Potency [4]

CCC(C(=O)NC(=O)NC(C)=O)c1ccccc1 (stereo not given)
inactive: Potency [1] | Potency [2] | Potency [3] | Potency [4]

CCn1ccc(NS(=O)(=O)c2ccc(N)cc2)nc1=O
inactive: Potency [1] | Potency [2] | Potency [3] | Potency [4]

Cc1ccc(C(=O)c2ccc(CC(=O)O)n2C)cc1
inactive: Potency [1] | Potency [2] | Potency [3] | Potency [4]

COCCCN1CCC(NC(=O)c2cc(Cl)c(N)c3c2OCC3)CC1
inactive: Potency [1] | Potency [2] | Potency [3] | Potency [4]

CN1C(CSCC(F)(F)F)Nc2cc(Cl)c(S(N)(=O)=O)cc2S1(=O)=O (stereo not given)
inactive: Potency [1] | Potency [2] | Potency [3] | Potency [4]

CC(C)(C)CC(C)(C)c1ccc(O)c(-n2nc3ccccc3n2)c1
inactive: Potency [1] | Potency [2] | Potency [3] | Potency [4]

O=C1CC[C@@H](C(=O)O)N1
inactive: Potency [1] | Potency [2] | Potency [3] | Potency [4]

C[C@H]1C[C@H](O)c2ccsc2S1(=O)=O
inactive: Potency [1] | Potency [2] | Potency [3] | Potency [4]

Cc1ccc(S(=O)(=O)NC(=O)NC2CCCCC2)cc1
inactive: Potency [1] | Potency [2] | Potency [3] | Potency [4]

N#CCC(=O)NN
inactive: Potency [1] | Potency [2] | Potency [3] | Potency [4]

NC(N)=NS(=O)(=O)c1ccc(N)cc1
inactive: Potency [1] | Potency [2] | Potency [3] | Potency [4]

CCOC(=O)C(O)c1ccccc1 (stereo not given)
inactive: Potency [1] | Potency [2] | Potency [3] | Potency [4]

Nc1ccc(S(=O)(=O)Nc2ccnn2-c2ccccc2)cc1
inactive: Potency [1] | Potency [2] | Potency [3] | Potency [4]

CN1CCN2c3ncccc3Cc3ccccc3C2C1 (stereo not given)
inactive: Potency [1] | Potency [2] | Potency [3] | Potency [4]

Nc1ccn([C@@H]2O[C@H](CO)[C@@H](O)C2O)c(=O)n1 (stereo not given in full)
inactive: Potency [1] | Potency [2] | Potency [3] | Potency [4]

NS(=O)(=O)c1cc(C2(O)NC(=O)c3ccccc32)ccc1Cl (stereo not given)
inactive: Potency [1] | Potency [2] | Potency [3] | Potency [4]

O=C(O)[C@H](O)c1ccccc1
inactive: Potency [1] | Potency [2] | Potency [3] | Potency [4]

CC(=O)Nc1c(I)c(NC(C)=O)c(I)c(C(=O)O)c1I
inactive: Potency [1] | Potency [2] | Potency [3] | Potency [4]

CCCCCCCCCCCCCCCCO
inactive: Potency [1] | Potency [2] | Potency [3] | Potency [4]

COc1ccc(NS(=O)(=O)c2ccc(N)cc2)nn1
inactive: Potency [1] | Potency [2] | Potency [3] | Potency [4]

Cc1c(C(C)C)c(=O)n(-c2ccccc2)n1C
inactive: Potency [1] | Potency [2] | Potency [3] | Potency [4]

CN(C)CCOC(=O)C(c1ccccc1)C1(O)CCCC1 (stereo not given)
inactive: Potency [1] | Potency [2] | Potency [3] | Potency [4]

O=C(O)Cc1cn(-c2ccccc2)nc1-c1ccc(Cl)cc1
inactive: Potency [1] | Potency [2] | Potency [3] | Potency [4]

Cc1ccccc1N1CCN(CCc2nnc3n2CCCC3)CC1
inactive: Potency [1] | Potency [2] | Potency [3] | Potency [4]

c1ccc2c(c1)CCCC2C1=NCCN1 (stereo not given)
inactive: Potency [1] | Potency [2] | Potency [3] | Potency [4]

COc1cc(C)c(Cc2cnc(N)nc2N)cc1OC
inactive: Potency [1] | Potency [2] | Potency [3] | Potency [4]

Cc1cccc(C)c1NC(=O)c1cc(S(N)(=O)=O)c(Cl)cc1O
inactive: Potency [1] | Potency [2] | Potency [3] | Potency [4]

O=S(=O)(O)c1ccc2nc(-c3ccccc3)[nH]c2c1
inactive: Potency [1] | Potency [2] | Potency [3] | Potency [4]

O=C(O)c1ccccc1C(=O)Nc1ccc(S(=O)(=O)Nc2nccs2)cc1
inactive: Potency [1] | Potency [2] | Potency [3] | Potency [4]

COc1ccc(/C=N/NC(=O)c2ccncc2)cc1OC
inactive: Potency [1] | Potency [2] | Potency [3] | Potency [4]

C1COC(NC(C2CC2)C2CC2)=N1
inactive: Potency [1] | Potency [2] | Potency [3] | Potency [4]

CCOC(=O)c1ccccc1O
inactive: Potency [1] | Potency [2] | Potency [3] | Potency [4]

Cc1cc(OI)c(C(C)C)cc1-c1cc(C(C)C)c(OI)cc1C
inactive: Potency [1] | Potency [2] | Potency [3] | Potency [4]

CCOCCn1c(C2CCN(CCc3ccc(C(C)(C)C(=O)O)cc3)CC2)nc2ccccc21
inactive: Potency [1] | Potency [2] | Potency [3] | Potency [4]

O=C(O)c1cc(=O)c2c(OCC(O)COc3cccc4oc(C(=O)O)cc(=O)c34)cccc2o1
inactive: Potency [1] | Potency [2] | Potency [3] | Potency [4]

CCOC(=O)c1ccc(OCCN2C[C@H](O)[C@@H](O)[C@H](O)[C@H]2CO)cc1
inactive: Potency [1] | Potency [2] | Potency [3] | Potency [4]

COc1cc(OC)nc(O[C@H](C(=O)O)C(OC)(c2ccccc2)c2ccccc2)n1
inactive: Potency [1] | Potency [2] | Potency [3] | Potency [4]

NC(N)=NC(=O)Cc1c(Cl)cccc1Cl
inactive: Potency [1] | Potency [2] | Potency [3] | Potency [4]

Cc1cnc(NS(=O)(=O)c2ccc(N)cc2)nc1
inactive: Potency [1] | Potency [2] | Potency [3] | Potency [4]

O=C(CCBr)N1CCN(C(=O)CCBr)CC1
inactive: Potency [1] | Potency [2] | Potency [3] | Potency [4]

Cc1nnc(NS(=O)(=O)c2ccc(N)cc2)s1
inactive: Potency [1] | Potency [2] | Potency [3] | Potency [4]

COc1ccc2cccc(CCNC(C)=O)c2c1
inactive: Potency [1] | Potency [2] | Potency [3] | Potency [4]

O=C(COCCOCCOCC(=O)Nc1c(I)cc(I)c(C(=O)O)c1I)Nc1c(I)cc(I)c(C(=O)O)c1I
inactive: Potency [1] | Potency [2] | Potency [3] | Potency [4]

Cc1nnc(SCC2=C(C(=O)O)N3C(=O)[C@@H](NC(=O)Cn4cnnn4)[C@H]3SC2)s1
inactive: Potency [1] | Potency [2] | Potency [3] | Potency [4]

CC(=O)CC/C=C(\C)CC/C=C(\C)CC/C=C(\C)CCC=C(C)C
inactive: Potency [1] | Potency [2] | Potency [3] | Potency [4]

COC(=O)/C=C(/C)N
inactive: Potency [1] | Potency [2] | Potency [3] | Potency [4]

Cc1ccc(Cl)c(Nc2ccccc2C(=O)O)c1Cl
inactive: Potency [1] | Potency [2] | Potency [3] | Potency [4]

FC(F)(F)c1ccccc1-n1ccnc1
inactive: Potency [1] | Potency [2] | Potency [3] | Potency [4]

CCN(CC)CCOC(=O)c1ccc(N)cc1
inactive: Potency [1] | Potency [2] | Potency [3] | Potency [4]

CCCCCCn1c(=O)c2c(ncn2C)n(C)c1=O
inactive: Potency [1] | Potency [2] | Potency [3] | Potency [4]
